Results: PubChem BioAssay AID720711 (National Center for Advancing Translational Sciences (NCATS), 2013)
About 290 (0.081%) of roughly 360,000 compounds were called active. Calls come from the whole dose curve; as a rule, active = well fitted activation curve with a large enough effect; inconclusive = small, poorly fitted or top-dose-only effect; inactive = no such curve, though single readings can be large or run the other way. For the sample, actives were picked, then their nearest neighbours and some compounds at random.

target: Rap guanine nucleotide exchange factor 4 (Homo sapiens) (UniProt Q8WZA2); test: qHTS for Agonist of cAMP-regulated guanine nucleotide exchange factor 4 (EPAC2): primary screen; settings: biochemical qHTS; Potency: EPAC2 activation; series mostly up to 154 µM; activation: at the top concentration; note: nearly all actives have a fitted effect of over 50% in size
Sequence (Q8WZA2 whole entry, looked up): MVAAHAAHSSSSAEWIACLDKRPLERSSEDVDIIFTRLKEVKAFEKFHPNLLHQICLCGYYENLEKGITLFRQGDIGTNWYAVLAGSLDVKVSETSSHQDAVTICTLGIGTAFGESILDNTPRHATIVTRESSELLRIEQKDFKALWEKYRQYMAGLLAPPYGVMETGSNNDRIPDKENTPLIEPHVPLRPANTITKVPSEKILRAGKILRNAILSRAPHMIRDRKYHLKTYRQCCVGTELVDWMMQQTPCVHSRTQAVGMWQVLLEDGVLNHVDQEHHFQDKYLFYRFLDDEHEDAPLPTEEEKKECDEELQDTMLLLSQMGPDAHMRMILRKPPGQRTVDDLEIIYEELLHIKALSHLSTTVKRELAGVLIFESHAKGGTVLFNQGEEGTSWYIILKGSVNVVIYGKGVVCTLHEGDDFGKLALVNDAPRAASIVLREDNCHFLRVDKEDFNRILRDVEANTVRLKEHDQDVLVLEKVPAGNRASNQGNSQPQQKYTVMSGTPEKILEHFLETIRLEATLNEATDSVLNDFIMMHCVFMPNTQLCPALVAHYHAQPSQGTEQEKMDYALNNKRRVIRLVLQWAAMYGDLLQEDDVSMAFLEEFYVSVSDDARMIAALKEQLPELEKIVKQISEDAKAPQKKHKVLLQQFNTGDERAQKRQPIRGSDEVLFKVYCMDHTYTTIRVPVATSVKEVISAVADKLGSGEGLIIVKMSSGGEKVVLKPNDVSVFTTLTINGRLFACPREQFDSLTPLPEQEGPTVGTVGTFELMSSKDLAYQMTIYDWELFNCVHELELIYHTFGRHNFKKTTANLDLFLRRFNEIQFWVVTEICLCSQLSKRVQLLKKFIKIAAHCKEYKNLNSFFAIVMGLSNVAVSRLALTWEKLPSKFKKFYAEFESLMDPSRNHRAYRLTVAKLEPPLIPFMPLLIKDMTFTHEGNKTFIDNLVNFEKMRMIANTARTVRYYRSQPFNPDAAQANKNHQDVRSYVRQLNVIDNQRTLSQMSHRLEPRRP
Text: In multi-cellular eukaryotic organisms, the effects of cAMP are transduced by two ubiquitously-expressed intracellular cAMP receptors, the classic protein kinase A/cAMP-dependent protein kinase (PKA/cAPK) and the more recently discovered exchange protein directly activated by cAMP/cAMP-regulated guanine nucleotide exchange factor (EPAC/cAMP-GEF). Both PKA and EPAC are ubiquitously expressed in all tissues, and an increase in intracellular cAMP levels will lead to the activation of both PKA and EPAC. Therefore, careful dissections of the individual role and relative contribution of EPAC and PKA within the overall cAMP signaling in various model systems are critical for further elucidating the mechanism of cAMP signaling. To date no EPAC-specific antagonists and agonist, as well as isoform-specific agonists have been reported, and developing EPAC-specific pharmacological probes to determine the physiological functions that EPAC play in the overall cAMP-mediated signaling remains a major challenge within the research field. Furthermore, identified regulators of EPAC may lead to new mechanism-based therapeutic strategies specifically targeting the EPAC / cAMP-signaling components as EPAC has been implicated to play important roles in major human pathological conditions such as diabetes, heart disease, and cancer.
This qHTS will be used to screen the Molecular Libraries Small Molecule Repository (MLSMR) as a concentration-titration series using the NCGC unique quantitative screening (qHTS) platform to find activators for EPAC2. In addition, this assay will also be used as a counterscreen for the EPAC1 qHTS. This fluorescent based assay is developed and validated for EPAC2 that measures exchange using EPAC effector Rap1 complex with BODIPY-GDP, a GDP analog with a tethered fluorophores. Activators are identified by monitoring the change in fluorescence signal as the exchanged free BODIPY-GDP has a reduced fluorescence compared to Rap1-bound BODIPY-GDP. […] in signal (activation) is the desired outcome for the EPAC2 agonist while no activity in this assay is desired for the EPAC1 agonist counterscreen.
[1] de Rooij, J., Zwartkruis, F. J., Verheijen, M. H., Cool, R. H., Nijman, S. M., Wittinghofer, A., and Bos, J.L. (1998) Nature 396, 474-477
[2] Kawasaki, H., Springett, G. M., Mochizuki, N., Toki, S., Nakaya, M., Matsuda, M., Housman, D. E., and Graybiel, A. M. (1998) Science 282, 2275-2279
NIH Chemical Genomics Center [NCGC]
NIH Molecular Libraries Probe Centers Network [MLPCN]
Assay Submitter (PI): Xiaodong Cheng, The University of Texas, Medical Branch
Briefly, three uL of reagents (100 nM EPAC2, 250 nM RAP1B-BODIPY-GDP, 50 uM GDP) were dispensed into a 1536-well Greiner black solid-bottom medium binding assay plate. Controls and test compounds (23 nL) were transferred to the plate via a Kalypsys pin tool equipped with a 1536-pin array. The plates were centrifuged at 1,000 rpm for 15 seconds followed by 5 minute incubation at room temperature. The assay plates were read at 5 minute intervals for 30 minutes in the ViewLux plate reader using 480nm excitation and 540nm emission filters. The results were normalized to the agonist positive control of 6.5 mM cAMP.
Potency is the fitted concentration of half-maximal effect.

Compound	Potency	activation
CC1C(=O)OC2CCN3CC=C(COC(=O)C(C)(O)C1(C)O)C23 (stereo not given)		-2.81% (inactive)
CC(=O)c1ccc(OC(NC(=O)Cc2ccccc2)C(Cl)(Cl)Cl)cc1 (stereo not given)		6.08% (inactive)
CSC1=NP(=S)(SC)N(C)c2nc3n(c21)CCC3 (stereo not given)		9.22% (inactive)
COc1cccc(N2C(=O)NC(=O)/C(=C\c3cn(C)c4ccccc34)C2=O)c1	100 µM (active)	
CCc1nc2ccccc2c(=O)n1-c1cccc(OC)c1		1.81% (inactive)
